Data published in ChEMBL document CHEMBL3988442, “University of Dundee, Small-Polar-MMV Screening Library” (2021).

Biological target: AMP-activated protein kinase, AMPK (Homo sapiens) (UniProt P54646+O43741+P54619+Q9UGJ0+Q9Y478+Q13131+Q9UGI9)
Assay: AMP-dependent Kinase enzyme assay. An in vitro enzyme assay that detects ADP turnover that is directly proportional to AMPK activity. This uses naive AMPK that is activated during the assay with MK-8722
Type: functional
Parameters: scale not given: direction of the effect not stated beside the values
Conditions: 30 µM

| SMILES | Percent Effect |
| --- | --- |
| O=C(CCn1cnnn1)N1CCCC(CO)(CCCc2ccccc2)C1 (configuration not stated) | 0.115% |
| COCCN1CCN(Cc2cnc(C3(C)CCCCO3)nc2)CC1 (configuration not stated) | 11.3% |
| Cc1cc(NC(C)c2nnn[nH]2)n2nc(C)c(C)c2n1 (configuration not stated) | 20.6% |
| O=C(CCc1nc(-c2cccnc2)no1)NCC1CCN(C2CC2)C1 (configuration not stated) | -2.6% |
| CN(Cc1ccc([S+](C)[O-])cc1)c1cncc(Br)c1 (configuration not stated) | 13.9% |
| COc1ncccc1CNCc1cnc(N2CCOCC2)nc1 | -1.53% |
| Cc1nc2c(c(NCCNC(=O)C(C)C)n1)Cc1ccccc1OC2 | 3.56% |
| CC(CN1CCOCC1)NC(=O)N1CCCC1 (configuration not stated) | 12.9% |
| COC(=O)CSCc1nc(-c2ccc(Cl)cc2)no1 | -4.75% |
| CN1CCCC1c1ccnc2nccn12 (configuration not stated) | 6.44% |
| O=C(NCC(O)c1ccc(F)cc1)C1CCN(C2CCCCC2)CC1 (configuration not stated) | -8.77% |
| Cc1cc(N2CCN(Cc3ccsc3)C(CCO)C2)nc(N)n1 (configuration not stated) | 0.121% |
| CSc1ccc(OCCN2CCNC(=O)C2C)cc1 (configuration not stated) | 6.4% |
| COC(=O)c1ccoc1CN(C)CC(=O)NC1CCS(=O)(=O)C1 (configuration not stated) | -0.853% |
| Cc1ccc(F)c(CNc2ccn(CCC(N)=O)n2)c1 | -4.33% |
| CCSc1cc(C(=O)N(Cc2cnn(C)c2)C(C)C)ccn1 | 1.44% |
| Cn1ncnc1NCc1ccccc1Cl | 1.77% |
| O=C1OC2(CCN(CC3CCCO3)CC2)CN1CCc1ccccc1 (configuration not stated) | -11.7% |
| Cc1ccccc1S(=O)(=O)Cc1nsc(N(C)C)n1 | -0.34% |
| CN(Cc1nc2ccccc2[nH]1)C(=O)CN(C)c1ccc(Cl)cn1 | -0.551% |
| Fc1cc(CCNc2ccc3nccn3n2)c2c(c1)COCO2 | 17.6% |
| O=C1NCCN(CC2CCCCC2)C1CC(=O)N1CCc2n[nH]cc2C1 (configuration not stated) | -8.97% |
